Measured values reported in PubChem BioAssay (NCATS).
Records with an inconclusive call do not appear. A call without a number means that no potency is given here. Active and inactive are the calls of the source. Calls follow the shape of the dose curve; as a rule, active = well fitted inhibition curve with a large enough effect; inconclusive = small, poorly fitted or top-dose-only effect; inactive = flat fitted curve, though single readings scatter.

These molecules were tested against Aldehyde dehydrogenase, mitochondrial (Homo sapiens) (UniProt P05091) (assay: qHTS for Inhibitors of the Aldehyde Dehydrogenase Family (ALDH2) Primary screen (AID 2061308; also: nearly all actives have a fitted effect of over 55% in size)). Details: ALDH2 enzyme inhibition qHTS, 1536-well; series mostly up to 56 µM.

Structure (SMILES)	Potency
Cc1ccc(OCCn2c(CCNC(=O)C3CCCCCC3)nc3ccccc32)cc1	inactive
Cc1nc(NC2CCCCC2)c2nc(-c3ccccc3)n(CCN(C)C)c2n1	inactive
COc1ccc(C2Nc3ccccc3C(=O)N2Cc2cccs2)cc1COc1c(C)cccc1C (stereo not given)	inactive
O=C1CCCC2=C1C(c1[nH]ncc1Cl)NC(=NCCc1cccnc1)N2 (stereo not given)	inactive
Cc1ccc(OCCn2c(CCNC(=O)CCc3ccccc3Br)nc3ccccc32)cc1	inactive
CCCn1c(C)nc2c(NCCCCN(CC)CC)nc(C)nc21	inactive
O=C(Nc1nc(-c2ccccc2)cs1)c1ccncc1NS(=O)(=O)c1ccc(F)cc1Cl	inactive
CCCCCn1ncc2c3sc(C)cc3n(C)c2c1=O	inactive
NC(=O)c1cccc(C[C@H](C(=O)O)N2C(=O)c3ccc(C(=O)O)cc3C2=O)c1	inactive
C=CCNc1oc(-c2cccc(F)c2)nc1C#N	inactive
Nc1ccc(-c2ccc(NC(=O)c3cccs3)cn2)cc1	inactive
O=C(O)c1ccc2c(c1)C(=O)N([C@@H](Cc1ccc(O)cc1)C(=O)O)C2=O	inactive
O=C(Nc1ccc(-c2nc3ccccc3[nH]2)cc1)c1ccncc1	inactive
O=C(NCc1ccccc1)Nc1ncnc2c1C(c1ccccc1)c1c(ccc3ccccc13)O2 (stereo not given)	inactive
Cc1nc(NCc2ccccc2)c2nc(-c3ccccc3)n(CCN3CCCCC3)c2n1	inactive
O=C(O)c1ccc2c(c1)C(=O)N([C@H](Cc1ccc(C(F)(F)F)cc1)C(=O)O)C2=O	inactive
C[C@@H]1CN(S(=O)(=O)c2c(F)cccc2F)CCN1S(=O)(=O)c1ccc2c(c1)OCCO2	inactive
Cc1c(P(=S)(c2ccccc2)c2ccccc2)c2ccccc2n1C(=O)NCc1ccc(F)cc1	inactive
O=S1(=O)N=C(Oc2cccc(Br)c2)c2ccccc21	inactive
CCN1CCN(c2cccc(Nc3nn4c(=O)c5ccccc5nc4s3)c2)CC1	inactive

Structure (SMILES)	Potency
COc1ccccc1/C=C/C(=O)NCCc1nc2ccccc2n1CCOc1ccc(C)cc1	inactive
Cn1nnnc1Sc1ncnc2scc(-c3ccc(Cl)cc3)c12	inactive
COc1cc(O)c(C(CC(=O)N2CCC(Cc3ccccc3)CC2)c2ccc3c(c2)OCO3)c(OC)c1 (stereo not given)	inactive
O=C(Cn1nc(C2CC2)ccc1=O)NCCc1ccccc1	inactive
Cc1cc2c(s1)c1cnn(Cc3ccccc3F)c(=O)c1n2C(C)C	inactive
O=C(NCc1nnc(-c2cc3ccccc3[nH]2)s1)c1ccccc1	inactive
O=C1CCCC2=C1C(c1[nH]ncc1Cl)N=C(Nc1ccccc1)N2 (stereo not given)	inactive
CCc1nnc(NS(=O)(=O)c2ccc(NC(=S)NC(=O)/C=C/c3ccc(F)cc3)cc2)s1	inactive
O=C1CCCC2=C1C(c1[nH]ncc1Cl)N=C(Nc1cccnc1)N2 (stereo not given)	inactive
Cc1ccc(OCCn2c(CCNC(=O)C3CCC3)nc3ccccc32)cc1	inactive
CC(=O)/C=C/[C@H]1[C@](C)(O)[C@@H](O)[C@H](O)C2C(C)(C)CCC[C@@]21C (stereo not given in full)	inactive
O=C(O)c1ccnc2c(O)cccc12	inactive
CCOC(=O)c1c(-c2ccc(OC)cc2)csc1NC(=O)C1CCCO1 (stereo not given)	inactive
O=C1c2ccccc2C(=O)N1c1cccc(O)c1	inactive
Cc1csc(CNc2ncnc3ccc(-c4ccc5c(c4)OCO5)cc23)n1	inactive
Cc1cc(C)n2ncc(C(=O)Nc3ccc4c(c3)OCCO4)c2n1	inactive
COCCN(CCOC)c1nc(C)nc2c1nc(-c1ccccc1)n2CCCN1CCCCC1C (stereo not given)	inactive
Cc1ccc(NC(=O)c2ccc3c(c2)CCC(=O)N3)cc1C	inactive
CC(=O)N1CCc2cc(S(=O)(=O)N3CCN(S(=O)(=O)c4c(F)cccc4F)CC3)ccc21	inactive
CN(C)[S+](=O)([O-])c1ccc(-c2ccc(=O)n(CC(=O)NCCc3ccccc3)n2)cc1	inactive
